Sampled rows, rich in hits. Any-hit rate of the full collection: about 11%.
HPGD inh: qHTS Assay for Inhibitors of HPGD (15-Hydroxyprostaglandin Dehydrogenase); 15-hydroxyprostaglandin dehydrogenase [NAD(+)] (Homo sapiens), P15428; purified HPGD, NADH fluorescence kinetic, PGE2 substrate; Potency, µM, for inactives: at the highest dose activity change, negative = inhibition, usual class: inhibitors; 150,000 tested, 4.3% active; also: potency is read from the fitted curve at half-maximal effect
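NADH formation kinetics: reaction with 30 uM PGE2 and 1 mM NAD+ (final), 20 nM enzyme, Tris-HCl pH 8 with Tween 20, after 15 min compound preincubation at room temperature. Fluorescence change, last versus first of five reads.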
ALDH1A1 block: qHTS Assay for Inhibitors of Aldehyde Dehydrogenase 1 (ALDH1A1). AID 1030, 2008. Purified ALDH1A1, NADH fluorescence, propionaldehyde substrate. 220,000 tested, 7.3% active. Potency, µM (top dose mostly 75.3 µM), for the others: top-dose activity, negative = inhibition, most hits filed as inhibitors. Aldehyde dehydrogenase 1A1 (Homo sapiens), P00352;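 also: potency is read from the fitted curve at half-maximal effect; plate controls were no enzyme wells and a reference inhibitor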
Target sequence (P00352 whole entry, looked up): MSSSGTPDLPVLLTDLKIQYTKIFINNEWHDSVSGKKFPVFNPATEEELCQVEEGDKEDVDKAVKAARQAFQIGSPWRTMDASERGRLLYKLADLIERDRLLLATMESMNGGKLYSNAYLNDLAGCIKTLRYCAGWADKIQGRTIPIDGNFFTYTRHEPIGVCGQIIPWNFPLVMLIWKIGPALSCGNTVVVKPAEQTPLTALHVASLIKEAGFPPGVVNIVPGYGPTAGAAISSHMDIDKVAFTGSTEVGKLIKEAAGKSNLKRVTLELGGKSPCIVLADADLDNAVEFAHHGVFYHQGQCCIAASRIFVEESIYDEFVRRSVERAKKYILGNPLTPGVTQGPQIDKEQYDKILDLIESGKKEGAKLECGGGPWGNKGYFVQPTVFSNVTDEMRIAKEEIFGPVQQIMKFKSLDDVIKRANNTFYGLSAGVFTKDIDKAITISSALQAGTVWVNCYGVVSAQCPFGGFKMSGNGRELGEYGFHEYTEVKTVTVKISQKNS
KDM4E inh: qHTS Assay for Inhibitors of Human Jumonji Domain Containing 2E (JMJD2E). Lysine-specific demethylase 4E (Homo sapiens), B2RXH2. JMJD2E catalytic domain, FDH-coupled NADH fluorescence (FDH is formaldehyde dehydrogenase). Potency, µM (highest dose often 57.1 µM), inactives show at the top dose activity change, negative = inhibition, usual class: inhibitors. 230,000 tested, 1.6% active;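 also: potency is read from the fitted curve at half-maximal effect; 0% = wells with enzyme and -100% = buffer wells without enzyme; nearly all actives have a fitted effect of over 50% in size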
PNC inhibitor: High Content Assay for Compounds that inhibit the Assembly of the Perinucleolar Compartment | PC3M PTB-GFP, PNC prevalence imaging, 16 h; active compounds read low | activity change (PNC), negative = inhibition, % at 10 µM | AID 2417, 2010 | 140,000 tested, 3.1% active;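 active = readout at or below -70, meaning at least 70% loss of cells showing the perinucleolar compartment, a nuclear body marking cancer cells; inconclusive = readout between -30 and a set limit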;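 also: plate controls were DMSO wells for no effect and camptothecin positive control wells for full effect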
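Compounds are pinned in duplicate onto adhered PC3M cells stably expressing GFP-tagged PTB and incubated 16 h at 37 C. Cells are then fixed, nuclei stained with Hoechst, and PNC-positive cells counted.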
Active calls of the source: *; u = inconclusive; x = no result given; ! = not active in a repeat; [ ] = dose if it differs, or a comment. Unless noted, calls follow the shape of the dose curve; as a rule, active = well fitted inhibition curve with a large enough effect (not every such curve was filed as active); inconclusive = small, poorly fitted or top-dose-only effect, or another doubt; inactive = no such curve, though single readings can be large or run the other way. Unless noted, % is scaled to controls: 0 for no effect and ±100 for the full control effect.

SMILES	HPGD inh	ALDH1A1 block	KDM4E inh	PNC inhibitor
c1ccc2c(N3CCNCC3)nc(-c3ccc4c(c3)OCO4)nc2c1	-29%	u	-25%	x
Cc1ccccc1Nc1c(N)c(=O)oc2ccccc12	16µM*	-4%	-13%	u
NC(=O)CSCc1nc2ccccc2s1	u	7.9µM*	-10%	u
O=C(Nc1ccccc1Cl)N1CCn2c(nc3ccccc32)C1	-14%	-37%	3%	-111*
CCc1ccc(NC(=O)C(=O)NCCN2CCN(S(C)(=O)=O)CC2)cc1	x	-1%	-35%	x
O=C(Cn1c(=O)n(Cc2ccco2)c(=O)c2c3c(sc21)CCCCC3)c1ccccc1	-17%	u	0%	9
CN(/C(=N\S(=O)(=O)c1ccccc1)C(F)(F)F)c1ccccc1	-19%	28µM*	-3%	25
CC(C)NC(=O)N(Cc1ccccc1)Cc1cccs1	x	0%	3%	x
Cc1ccc(S(=O)(=O)NCC(c2ccccc2)N2CCCCC2)cc1 (centres undefined)	x	-11%	3%	x
COc1ccc(NCc2ccc(OC)c(OC)c2)cc1	-12%	28µM*	u	-12
CC[n+]1c(/C=C(/C)SC)sc2ccccc21	x	u	-8%	-18
O=C(O)/C=C/C(=O)N(CC1CCCO1)C1CC(=O)N(c2c(Cl)cccc2Cl)C1=O (centres undefined)	x	x	-8%	x
CC1CCN(C(=O)CSc2nc3[nH]ncc3c(=O)[nH]2)CC1	-17%	11µM*	-1%	u
CCCNC(=O)OC[C@@H]1O[C@H](CCO/N=C\[C@@H](OC)[C@H](C)/C=C\CC(=O)OC)C=C[C@@H]1Oc1ccc(OC)cc1	x	-6%[13.5 µM]	x	x
O=C1S/C(=C/c2ccc(N3CCOCC3)o2)C(=O)N1Cc1ccc(F)cc1	-8%	2.2µM*	-6%	36
CCOc1ccc(NC(=O)/C(=C\c2ccc(OC(C)=O)c(OC)c2)NC(C)=O)cc1	-14%	10µM*	-3%	-13
O=C1/C(=C/c2c[nH]c3ccccc23)CCC/C1=C\c1c[nH]c2ccccc12	-25%	1.3µM*	u	14
COc1ccc(C2CC(=O)N3CN(c4ccc(C)c(Cl)c4)CSC3=C2C#N)cc1 (centres undefined)	u	3.2µM*	u	63
O=C(O)c1ccc(Cl)c2c1C1C=CCC1C(c1ccccn1)N2 (centres undefined)	u	u	25µM*	u
CC1CCN(S(=O)(=O)c2ccc3ncn(CC(=O)N4CCN(C)CC4)c(=O)c3c2)CC1	x	1%	-5%	x
Cc1cccnc1NC1(C(F)(F)F)N=C(c2ccccc2)NC1=O (centres undefined)	-8%	11%	22%	66
Nc1ncn([C@H]2O[C@@H](CO)[C@@H](O)[C@@H]2O)c(=O)n1	-1%	-3%[20.9 µM]	-4%[25.5 µM]	x
O=C(NCc1ccco1)C(c1ccco1)N(Cc1cccs1)C(=O)Cn1nnc2ccccc21 (centres undefined)	-16%	14µM*	0%	-21
CC(C)=CCC/C(C)=C/CO/N=C1/C[C@@H](O)[C@@H](O)[C@@H]2[C@H]3C(=O)N(c4ccc(F)cc4F)C(=O)[C@@H]3CC[C@H]12	x	-11%[13.5 µM]	x	x
COc1cc(C(=O)Nc2ccc(S(=O)(=O)N3CCCCC3C)cc2)cc(OC)c1OC (centres undefined)	-14%	u	-11%	u
SMILES	HPGD inh	ALDH1A1 block	KDM4E inh	PNC inhibitor
COc1ccc2[nH]c(=S)[nH]c2c1	28µM*	-6%	-2%	-12
Cc1cccc(/C=C2/SC(=O)N(Cc3ccccc3Cl)C2=O)n1	-13%	3.2µM*	7%	22
O=[N+]([O-])c1cc(/C=N/n2c(-c3cccnc3)n[nH]c2=S)ccc1Cl	4µM*	2µM*	2%	-12
O=C(CN1CCC(C(O)(c2ccccc2)c2ccccc2)CC1)Nc1cc(Cl)ccc1Cl	-12%	u	-8%	-100*
COc1ccccc1CNC(=O)c1ccoc1C	-22%	u	4%	22
Cc1cc(C2=NNC(=NC3CCCCC3)SC2)c(C)n1-c1c(C)n(C)n(-c2ccccc2)c1=O	-24%	u	-5%	u
CCCNC(=O)N(C)c1nncnc1C(=O)NC	-16%	-9%	4%	-100*
CCn1c(CSc2ncccn2)nnc1SCC(=O)N1CCc2ccccc21	-14%	20µM*	8%	u
COc1ccc(C=NCCCN2CCOCC2)cc1	-8%	20µM*	u	2
CCOC(=O)c1ccc(NS(C)(=O)=O)cc1	u	8%	-3%	13
CCC(=O)Nc1ccc(Oc2ccc3c(c2)C(=O)N(c2ccc(O)cc2)C3=O)cc1	-11%	u	0%	-18
Cc1ccc(CN2CCN(C3CCOCC3)CC2CCO)cc1 (centres undefined)	x	8%	-4%	x
O=Cc1ccc(N2CCCCCC2)cc1	-30%	0.056µM*	-3%	-5
CCn1c(=O)c([N+](=O)[O-])c(NCCc2ccc(OC)c(OC)c2)c2ccccc21	8.9µM*	14µM*	6%	12
COc1ccccc1N(C)S(=O)(=O)c1ccc(C(=O)OCC(=O)N(C)c2ccccc2)cc1	x	32µM*	-2%	x
CCOC(=O)C1CCN(c2c(N3CCN(c4ccccc4OC)CC3)c(=O)c2=O)CC1	u	1%	5%	-82*
CC(C)NC(=O)c1ccc2c(=O)n(C3CCCC3)c(=S)[nH]c2c1	-5%	0.45µM*	-4%	u
CC(C)=C1C(=O)NN(c2cccc(Cl)c2)C1=O	7.9µM*	-1%	-14%	-4
COC(=O)N1CCC2(CCN(C(=O)Nc3ccc(OC)cc3)CC2)CC1	-3%	-7%	x	x
CC(=O)Oc1ccc(C(=O)[C@H]2[C@H]3C(=O)N(c4ccc(C)cc4)C(=O)[C@H]3[C@@H]3C=CC=NN32)cc1	u	20µM*	-28%	-10
COc1ccccc1C(=O)OCCNC(=O)Cn1cnc2c1c(=O)n(C)c(=O)n2C	x	10%	1%	x
CCOC(=O)CCCCC(=O)c1[nH]c(=O)[nH]c1CSc1nc(-c2ccccc2)c(C#N)c(=O)[nH]1	20µM*	7.9µM*	-12%	45
O=C(c1ccncc1)c1ccc(N2CCN(C3CC(=O)N(Cc4ccccc4)C3=O)CC2)cc1 (centres undefined)	-12%	-11%	-5%	22
COC(=O)CSc1nc(C)c(C(C)=O)cc1C#N	-13%	-1%	2%	u
COc1ccc(C)cc1-n1c(C)cc(C=O)c1C	x	u	-10%	x
SMILES	HPGD inh	ALDH1A1 block	KDM4E inh	PNC inhibitor
COc1ccc(N2C(=O)CCC(C(=O)N3CCCCC3)C2c2ccc(OC)c(OC)c2)cc1 (centres undefined)	-5%	1%	-2%	-7
Cc1ccc([N+](=O)[O-])cc1N=Nc1c(-c2ccc([N+](=O)[O-])cc2)[nH]n(C(N)=S)c1=O	x	11µM*	-3%	x
CCOC(=O)c1c(C)n(C)c2ccc(OCC(O)CN3C(=O)c4ccccc4S3(=O)=O)cc12 (centres undefined)	-16%	2.5µM*	6%	34
O=C(NCCSCc1c(F)cccc1Cl)c1ccc(CN2CCOCC2)cc1	-9%	3%	8%	31
CCN(Cc1cc(=O)[nH]c2ccccc12)C(=O)c1ccc(C)cc1	x	x	-12%	x
NNC(=O)c1[nH]c2ccc(Cl)cc2c1-c1ccccc1	x	1.1µM*	u	x
COc1ccc(NC(=O)CC2C(=O)N(c3cccc(OC)c3)C(=O)N2Cc2ccco2)cc1 (centres undefined)	x	16µM*	4%	x

Screens as filed in PubChem BioAssay.
